Hits are enriched below; roughly 2% of the tested compounds scored in any of these assays.
Jurkat NFkB inh = inhibitors of induced NF-kB luciferase reporter, primary screen, TCR NF-kB activation inhibitor project, cell-based, luminescence, uHTS. Jurkat, PMA/ionomycin-induced NF-kB luciferase reporter. actives 0.53% (n = 330,000). inhibition, % at 4 µM. AID 435003, 2010; in the data active = inhibition above about 50%
697 NFkB inh = inhibitors of PMA/ionomycin-induced NF-kB reporter, 697 cells, primary screen, B-cell NF-kB inhibitor project, cell-based, luminescence, uHTS; 697 B-cell NF-kB luciferase reporter, 16 h; inhibition, % at 4 µM; actives 0.33% (n = 330,000); AID 435022, 2010; in the data active = inhibition above about 35%
Shn3 inh set2 = reduction of Shn3 3'UTR firefly luciferase signal, primary screen, Schnurri-3 inhibitor project, cell-based, Clone20 osteoblasts, set 2 | AID 588674, 2011 | inhibition, % at 12.5 µM | Clone20 osteoblast Shn3 3'UTR firefly luciferase, 24 h | actives 0.52% (n = 360,000);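 active = mean inhibition of at least 75% with every replicate also reaching 75%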
Beta apoptosis = inhibitors of cytokine-induced beta cell apoptosis, primary screen, luminescence. INS-1E cytokine-induced death, ATP luminescence, 48 h; percent of positive-control rescue, neutral wells zero. protection from apoptosis, % (no concentration beside the values). actives 0.8% (n = 300,000). AID 435005, 2010;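 active = Every replicate reaches about 75%, or at least half do and their mean reaches it too, limit read from the data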;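 note: higher means more ATP so stronger rescue from cytokine killing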
Calb FLC = C. albicans growth inhibition with fluconazole, primary screen, CaCi-2 strain, Alamar Blue fluorescence | actives 0.57% (n = 300,000) | AID 1979, 2009 | C. albicans CaCi-2 (fluconazole-resistant clinical isolate) + fluconazole, 48 h | growth inhibition, % (test concentration not listed);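 active = growth inhibition above about 58% in most replicates, limit read from the data, passing the limit was not always enough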;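 note: all wells also contain fluconazole at 8 µg/ml as a sub-toxic cotreatment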
697 NFkB conf = PMA/ionomycin-induced NF-kB reporter inhibitors, 697 retest, confirmation, B-cell NF-kB inhibitor project, cell-based, luminescence, single concentration; shares compounds with 697 NFkB inh; 697 B-cell NF-kB luciferase, 16 h; inhibition, % at 4 µM; actives 35% (n = 2,000); AID 449746, 2010; in the data active = inhibition mostly above about 28%, no sharp cut-off; inactive = mostly below about 22%
Numbers stand for hits.

What do the screens show for `CCN1C[C@@H]2[C@@H]3C(=O)N(C)C(=O)[C@@H]3[C@](CC)(C1=O)N2C(=O)c1ccc(C(C)(C)C)cc1`?
Jurkat NFkB inh: inactive; 697 NFkB inh: inactive; Shn3 inh set2: inactive; Beta apoptosis: inactive

Results for CCCNc1nc(N)nc(-c2cc(Cl)ccc2OC)n1 ?
Jurkat NFkB inh: inactive; 697 NFkB inh: inactive; Shn3 inh set2: inactive; Beta apoptosis: inactive; Calb FLC: inactive

How did Cc1cc(C(=O)N/N=C/c2sc(N3CCOCC3)nc2-c2ccccc2)c(C)o1 do in these assays?
Jurkat NFkB inh: inactive; 697 NFkB inh: 40; Shn3 inh set2: inactive; Beta apoptosis: inactive; Calb FLC: inactive; 697 NFkB conf: inactive

Results for CNC(=S)N/N=C/c1cn(CCOc2ccccc2OC)c2ccccc12 ?
Jurkat NFkB inh: inactive; 697 NFkB inh: 35; Shn3 inh set2: inactive; Beta apoptosis: inactive; Calb FLC: inactive; 697 NFkB conf: inactive

What do the screens show for `CN1CCN(C(=O)c2ccccc2N(Cc2ccccc2)S(=O)(=O)c2ccccc2)CC1`?
Jurkat NFkB inh: inactive; 697 NFkB inh: 40; Shn3 inh set2: inactive; Calb FLC: inactive; 697 NFkB conf: 25

How did O=C1CC(C(=O)Nc2cccc(F)c2)n2c(nc3ccccc32)N1 (stereo unspecified) do in these assays?
Jurkat NFkB inh: inactive; 697 NFkB inh: 35; Shn3 inh set2: inactive; Beta apoptosis: inactive; Calb FLC: inactive; 697 NFkB conf: inactive

What do the screens show for `CC(C)CN(C(=O)COC(=O)CCC(=O)c1ccc(F)cc1)c1c(N)n(Cc2ccccc2)c(=O)[nH]c1=O`?
Jurkat NFkB inh: inactive; 697 NFkB inh: inactive; Shn3 inh set2: inactive; Beta apoptosis: inactive; Calb FLC: inactive

What do the screens show for `CCNC(COC(=O)c1ccc([N+](=O)[O-])cc1)C1CCCCC1` (stereo unspecified)?
Shn3 inh set2: inactive

How did COc1ccccc1/C=C1\SC(=S)N(CCC(=O)Nc2cc(C)on2)C1=O do in these assays?
Jurkat NFkB inh: inactive; 697 NFkB inh: 51; Shn3 inh set2: inactive; Beta apoptosis: inactive; Calb FLC: inactive; 697 NFkB conf: 38

How did Cn1c(N)c(-c2ccccc2)c2ccc([N+](=O)[O-])cc2c1=O do in these assays?
Jurkat NFkB inh: inactive; 697 NFkB inh: inactive; Shn3 inh set2: inactive; Calb FLC: inactive

Results for Clc1ccc(-n2nnc(-c3cccnc3Cl)n2)cn1 ?
Jurkat NFkB inh: inactive; 697 NFkB inh: inactive; Shn3 inh set2: inactive; Beta apoptosis: inactive; Calb FLC: inactive

Results for FC(F)(F)c1ccccc1NC(=S)N1CCCCCC1 ?
Jurkat NFkB inh: inactive; 697 NFkB inh: inactive; Shn3 inh set2: inactive; Beta apoptosis: inactive; Calb FLC: inactive

What do the screens show for `COc1ccc(C(=O)CSc2nnc(-c3ccc(C)cc3)o2)cc1`?
Jurkat NFkB inh: inactive; 697 NFkB inh: inactive; Shn3 inh set2: inactive; Beta apoptosis: inactive; Calb FLC: inactive

Results for CCc1nc2ccc(C(=O)NCCCn3ccnc3)cn2c1N(C)Cc1cc2ccccc2s1 ?
Shn3 inh set2: inactive

What do the screens show for `Cc1ccc(N2C(=O)c3ccccc3NC2c2ccccc2O)cc1` (stereo unspecified)?
Jurkat NFkB inh: inactive; 697 NFkB inh: inactive; Shn3 inh set2: inactive; Beta apoptosis: inactive; Calb FLC: inactive; 697 NFkB conf: inactive

What do the screens show for `O=C(O)c1nn(CCOc2c(Cl)cccc2Cl)c(=O)c2ccccc12`?
Jurkat NFkB inh: inactive; 697 NFkB inh: inactive; Shn3 inh set2: inactive; Beta apoptosis: inactive; Calb FLC: inactive; 697 NFkB conf: inactive

What do the screens show for `CCn1c2ccccc2c2cc([N+](=O)[O-])ccc21`?
Jurkat NFkB inh: inactive; 697 NFkB inh: inactive; Shn3 inh set2: inactive; Beta apoptosis: inactive; Calb FLC: inactive

How did Clc1cccc(-c2nc(-c3ccc(-c4nn[nH]n4)cc3)no2)c1 do in these assays?
Jurkat NFkB inh: inactive; 697 NFkB inh: inactive; Shn3 inh set2: inactive; Beta apoptosis: inactive

Results for O=[N+]([O-])c1ccccc1CNCCCCCO ?
Jurkat NFkB inh: inactive; 697 NFkB inh: inactive; Shn3 inh set2: inactive; Beta apoptosis: inactive

Results for O=C(N/N=C/c1sc(N2CCOCC2)nc1-c1ccccc1)c1ccccc1F ?
Jurkat NFkB inh: inactive; 697 NFkB inh: 40; Beta apoptosis: inactive; Calb FLC: inactive; 697 NFkB conf: inactive

How did CC(C)(C)C(=O)NNC(=O)c1cnccn1 do in these assays?
Jurkat NFkB inh: inactive; 697 NFkB inh: 45; Shn3 inh set2: inactive; Beta apoptosis: inactive; Calb FLC: inactive; 697 NFkB conf: inactive

What do the screens show for `Cc1ncc(CO)c(/C=N/NC(=S)Nc2cccc(Cl)c2)c1O`?
Jurkat NFkB inh: inactive; 697 NFkB inh: inactive; Shn3 inh set2: inactive; Beta apoptosis: inactive; Calb FLC: inactive

Results for Cc1cccc(-n2c(O)c(C=Nc3ccccc3-c3n[nH]c(=S)[nH]c3=O)c3ccccc3c2=O)n1 ?
Jurkat NFkB inh: inactive; 697 NFkB inh: 38; Shn3 inh set2: inactive; Beta apoptosis: inactive; Calb FLC: inactive; 697 NFkB conf: inactive

What do the screens show for `O=C(NC(=S)NCc1cccnc1)c1cc(Br)ccc1Cl`?
Jurkat NFkB inh: inactive; 697 NFkB inh: inactive; Shn3 inh set2: inactive; Beta apoptosis: inactive; Calb FLC: inactive

Results for FC(F)(F)c1ccccc1Cc1c(-c2ccco2)nc2ccc(Br)cn12 ?
Shn3 inh set2: inactive

What do the screens show for `Cc1cc(NC(=O)CCN2C(=O)C3C4C=CC(C4)C3C2=O)ccc1Br` (stereo unspecified)?
Jurkat NFkB inh: inactive; 697 NFkB inh: inactive; Shn3 inh set2: inactive; Beta apoptosis: inactive; Calb FLC: inactive

What do the screens show for `COc1ccc(CN2C(=O)CCC2(C)c2nc3ccccc3[nH]2)cc1` (stereo unspecified)?
Shn3 inh set2: inactive

Results for CCOc1ncccc1C(=O)NNC(=O)CSc1ccc(Cl)cc1 ?
Jurkat NFkB inh: inactive; 697 NFkB inh: inactive; Shn3 inh set2: inactive; Beta apoptosis: inactive

What do the screens show for `O=c1cc(Nc2ccc3c(c2)OCCO3)[nH]c(=O)n1-c1ccc(Cl)cc1`?
Jurkat NFkB inh: inactive; 697 NFkB inh: 38; Shn3 inh set2: inactive; Beta apoptosis: inactive; Calb FLC: inactive; 697 NFkB conf: inactive

Results for CSc1ccc(C2Nc3cccc4cccc(c34)N2)cc1 ?
Jurkat NFkB inh: inactive; 697 NFkB inh: inactive; Shn3 inh set2: inactive; Beta apoptosis: inactive; Calb FLC: inactive; 697 NFkB conf: inactive

Source: PubChem (several laboratories)
